Values joined by “and” are separate entries in the source; they are usually repeats but may differ in a detail not shown here. Equal entries are not always repeated. Hit rate of the full screen: of about 16,000 compounds, about 2,600 (16%) were called active. About 20% were inconclusive and are not listed. Shown is part of a subset that was picked to be rich in actives. A number with no mark means an inactive call. Calls come from the whole dose curve; as a rule, active = well fitted curve in the direction sought with a large enough effect; inconclusive = small, poorly fitted or top-dose-only effect, or effect the other way; inactive = no such curve, though single readings can be large or run the other way.
These compounds were tested against Cytochrome P450 2D6 (Homo sapiens) (UniProt P10635) (assay: Cytochrome panel assay with activity outcomes). Conditions: recombinant CYP, pro-luciferin dealkylation, luminescence, p450-cyp2d6; series mostly up to 57.1 µM; activity, negative = inhibition: at the top concentration.
Cytochrome P450 2D6 (Homo sapiens), sequence (P10635 whole entry, looked up): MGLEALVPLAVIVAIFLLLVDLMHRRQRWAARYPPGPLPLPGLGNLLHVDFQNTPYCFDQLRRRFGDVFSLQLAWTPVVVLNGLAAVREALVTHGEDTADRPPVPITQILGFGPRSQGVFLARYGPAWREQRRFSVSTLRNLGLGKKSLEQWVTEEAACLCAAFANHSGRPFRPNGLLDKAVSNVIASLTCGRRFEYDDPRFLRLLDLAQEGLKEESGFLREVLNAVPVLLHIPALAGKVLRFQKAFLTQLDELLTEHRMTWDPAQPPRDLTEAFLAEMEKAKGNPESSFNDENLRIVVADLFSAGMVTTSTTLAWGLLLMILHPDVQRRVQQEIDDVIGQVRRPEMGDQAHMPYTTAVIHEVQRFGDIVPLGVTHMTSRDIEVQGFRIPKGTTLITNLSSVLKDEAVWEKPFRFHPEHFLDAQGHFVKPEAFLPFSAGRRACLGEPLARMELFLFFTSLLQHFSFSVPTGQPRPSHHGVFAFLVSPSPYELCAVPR
With C[C@@]12CC[C@@H]3[C@H](CCC4=CC(=O)CC[C@]43C)[C@@H]1CC[C@@H]2C(=O)Cn1cnc2c(=S)nc[nH]c21 the “activity, negative = inhibition” value was 7.22% [at 11.4 µM].
O=S(=O)(c1ccccc1)N1CCCCC1c1cccnc1 (configuration not stated) was tested, and the “activity, negative = inhibition” value was -14.3%.
In the case of O=C(Oc1ccccc1)N1CCC2(CC1)CN(Cc1ccncc1)C2, the “activity, negative = inhibition” value is reported as -16.1%.
With CS(=N)(=O)CC[C@@H](N)C(=O)O (some centres not stated) the activity, negative = inhibition was 3.1% [at 25.6 µM].
With CCCCn1c(N)c(C(=O)NCc2cccs2)c2nc3ccccc3nc21 the AC50 was 20 µM (active).
In the case of C[n+]1c(/C=C\c2ccc(O)c3ncccc23)[se]c2ccccc21, the AC50 is reported as 1 µM (active).
For CCCCN1C(=O)/C(=C/c2ccc(N(C)C)cc2)C(=O)N(Cc2ccco2)C1=O, the “activity, negative = inhibition” value was 2.94%.
N#CCCCC[N+]12CN3CN(CN(C3)C1)C2 gave an activity, negative = inhibition of 1.51% [at 11.4 µM].
With C[C@@H]1[C@@H]2Cc3ccc(O)cc3[C@@]1(C)CCN2CC1CC1 the AC50 was 31.6 µM (active).
COC1=C(C)C(=O)c2c(c(COC(N)=O)c3n2C[C@@H]2[C@@H]3N2C)C1=O (some centres not stated) was tested, and the AC50 was 1.58 µM (active).
In the case of c1cnc(N2CC[C@@]3(CCCNC3)C2)nc1, the AC50 is reported as 7.94 µM (active).
CC(C)CN1CC2(CCN(C(=O)c3ccncc3)CC2)C1 was tested, and the AC50 was 3.98 µM (active).
In the case of C[C@]1(O)CC[C@H]2[C@@H]3[C@@H](O)CC4=CC(=O)CC[C@@]4(C)[C@H]3CC[C@]21C, the activity, negative = inhibition is reported as 10.5% [at 11.4 µM].
With c1cc(N2CCCC3(CCNCC3)C2)ccn1 the AC50 was 10 µM (active).
With Cc1ccc2c(c1)N(CCC(=O)N1CCC3(CC1)OCCO3)C(=O)C(C)O2 (configuration not stated) the “activity, negative = inhibition” value was -27.8%.
In the case of CCCn1c(C)c(C(=O)c2cccc3ccccc23)c2ccccc21, the “activity, negative = inhibition” value is reported as -2.05%.
With CCCc1cc2c(n1CCO)C(C)C1CN(C(=O)c3ccccc3)C(C)(C(=O)OC)C21 (configuration not stated) the “activity, negative = inhibition” value was -9.47%.
Work on O=C(O)/C=C(\CC(=O)O)C(=O)O yielded an activity, negative = inhibition of -1.58% [at 11.4 µM].
For CCNC(=O)[C@@H]1O[C@@H](n2cnc3c(N)ncnc32)[C@@H](O)[C@H]1O, the “activity, negative = inhibition” value was -3.38%.
With O=c1ccc2[nH]cc(C3=CCNCC3)c2[nH]1 the AC50 was 2.51 µM (active).
For CNCCc1ccc(O)c(O)c1, the “activity, negative = inhibition” value was -2.02%.
For COc1ccc(C(=O)NC2CC3CCCC(C2)N3CC(C)C)cc1OC (configuration not stated), the AC50 was 4.47 µM (active).
In the case of O=P(Nc1c(Cl)cccc1Cl)(c1ccccc1)c1nc2c(s1)CCCC2 (configuration not stated), the “activity, negative = inhibition” value is reported as -6.06%.
CS(=O)(=O)N1CCCC(C(=O)N2CCC3(CC2)OCCO3)C1 (configuration not stated) was tested, and the “activity, negative = inhibition” value was 8.4%.
In the case of CCCn1c(C)c(C(=O)c2ccc3ccccc3c2)c2ccccc21, the “activity, negative = inhibition” value is reported as -5.36%.
With NC(=O)c1ccc(-c2nc(-c3ccc4c(c3)OCO4)c(-c3ccccn3)[nH]2)cc1 the AC50 was 12.6 µM (active).
CN1C[C@H](C(=O)N[C@@]2(C)O[C@@]3(O)[C@H]4CCCN4C(=O)[C@@H](Cc4ccccc4)N3C2=O)C=C2c3cccc4[nH]cc(c34)C[C@@H]21 showed an activity, negative = inhibition of -1.39% [at 11.4 µM].
For COc1ccc(C(=O)OC2C[C@H]3CC[C@@H](C2)N3C)cc1OC (some centres not stated), the AC50 was 1 µM (active).
With N#C/C(=C\c1ccc(O)c(O)c1)C(N)=S the “activity, negative = inhibition” value was -10.4%.
For CCC(CC)C(=O)NC1CCSC1=O (configuration not stated), the “activity, negative = inhibition” value was 0.616%.
For C=CCN1CCC2(C)c3cc(O)ccc3C[C@H]1[C@H]2C, the AC50 was 7.94 µM (active) and 25.1 µM (active) and 631 nM (active).
In the case of NP(N)(=O)NC(=O)c1ccc(F)cc1, the “activity, negative = inhibition” value is reported as 0.0851%.
With CN(C)CCC=C1c2ccccc2CCc2ccccc21 the AC50 was 7.94 µM (active).
With Oc1ccc2c3c1O[C@H]1c4c(c5ccccc5n4Cc4ccccc4)C[C@]4(O)[C@H](C2)N(CC2CC2)CC[C@@]314 the “activity, negative = inhibition” value was -5.11%.
For O=C(c1ccccc1F)c1cn(Cc2ccccc2)c2ccccc12, the “activity, negative = inhibition” value was -20.1%.
Work on CN(C)[C@H]1C(=O)C(C(N)=O)=C(O)[C@]2(O)C(=O)C3=C(O)c4c(O)cccc4[C@@](C)(O)[C@H]3C[C@@H]12 yielded an activity, negative = inhibition of 13.9% [at 25.6 µM].
C[C@H]1CC[C@]2(OC1)O[C@@H]1C[C@@H]3[C@@H]4CC[C@H]5C[C@@H](O)CC[C@]5(C)[C@@H]4CC(=O)[C@@]3(C)[C@H]1[C@@H]2C was tested, and the “activity, negative = inhibition” value was 3.5% [at 25.6 µM].
For CC(=O)[C@@H]1CC[C@@H]2[C@@H]3CC=C4C[C@H](OS(=O)(=O)O)CC[C@@]4(C)[C@H]3CC[C@]21C, the “activity, negative = inhibition” value was -8.1%.
In the case of CCOC(=O)N1CCC(NC(=O)CCc2nc(C3=CCN(C)CC3)no2)CC1, the “activity, negative = inhibition” value is reported as 1.28%.
O=C1C2CCN(CC2)C1(CO)CO was tested, and the AC50 was “inactive”.
In the case of CC(=O)Nc1ccccc1C(=O)OCc1ccc(C(=O)c2ccccc2)cc1, the “activity, negative = inhibition” value is reported as 0.604%.
With CN(C(=O)Cc1ccccc1)[C@H](CN1CCCC1)c1ccccc1 the AC50 was 3.16 µM (active).
With C[C@@H](N)Cn1ccc2cc(F)c(Cl)cc21 the “activity, negative = inhibition” value was -5.27%.
In the case of CCNC(=S)NC1CC2CCCC(C1)N2Cc1ccco1 (configuration not stated), the AC50 is reported as 2 µM (active).
NCCCNCCSP(=O)(O)O was tested, and the AC50 was “inactive”.
CC(C)CC(=O)C[C@H](O)C(Cl)(Cl)Cl showed an activity, negative = inhibition of 2.83% [at 11.4 µM].
For COc1cccc(-c2nc(CS(=O)CC(=O)N3CCC4(CC3)OCCO4)c(C)o2)c1 (configuration not stated), the “activity, negative = inhibition” value was 0.248%.

Source: PubChem BioAssay AID1851 (National Center for Advancing Translational Sciences (NCATS), 2009)
% is set by controls: 0 for no effect and ±100 for the full control effect.
